Where “and” joins values, the source holds several entries; their conditions need not be identical. Identical values can stand only once. Results filed as inconclusive are left out. Calls of active or inactive are those of the source. Unless noted, the call rests on the fitted dose curve.
Tests used:
[1] = Cell Viability - LYMP2-016 (AID 984; active means well fitted curve in the direction sought with a large enough effect; an effect the other way counts as inactive or inconclusive; further: on the % scale 0 is the no-effect control and ±100 the full control effect; nearly all actives have a fitted effect of over 55% in size)
How it was run: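 Cytotoxicity was scored by luminescent ATP content (CellTiter-Glo) after 24 h compound exposure at 37 C of a human lymphoblastoid line at 2500 cells/well. Concentration-response data were fitted to the Hill equation for AC50.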

[2] = Cell Viability - LYMP2-018 (AID 985; active means well fitted curve in the direction sought with a large enough effect; an effect the other way counts as inactive or inconclusive;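 further: compound exposure lasted 24 hr at 37 °C; plate controls were DMSO only for no effect and tetraoctylammonium bromide at 92 µM for full effect; nearly all actives have a fitted effect of over 50% in size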)
How it was run: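 Human lymphoblastoid LYMP2-018 cells, 2500/well, settled 5 hr at 37 C then exposed to compound 24 hr at 37 C; intracellular ATP measured by CellTiter-Glo luminescence. AC50 from Hill-equation concentration-response fits.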

[3] = Cell Viability - LYMP2-022 (AID 987; active means well fitted curve in the direction sought with a large enough effect; an effect the other way counts as inactive or inconclusive;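 further: 0% = DMSO alone and full effect = tetraoctylammonium bromide at 92 µM; nearly all actives have a fitted effect of over 55% in size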)
How it was run: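 LYMP2-022 lymphoblastoid cells (2500/well, complete medium) were treated with compounds for 24 hours at 37 C; intracellular ATP was then read by CellTiter-Glo luminescence after 30 min at room temperature. AC50 values were derived from Hill-equation fits.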

[4] = Cell Viability - LYMP2-024 (AID 988; active means well fitted curve in the direction sought with a large enough effect; an effect the other way counts as inactive or inconclusive;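 further: plate controls were DMSO only for no effect and 92 µM tetraoctylammonium bromide for full effect; nearly all actives have a fitted effect of over 60% in size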)
How it was run: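 Human lymphoblastoid LYMP2-024 cells (2500/well) rested 5 hr, then treated with compound for 24 hr at 37 C in complete medium. Viability was measured as intracellular ATP by CellTiter-Glo luminescence. AC50 values came from Hill-equation fits.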

[5] = Cell Viability - LYMP2-026 (AID 989; active means well fitted curve in the direction sought with a large enough effect; an effect the other way counts as inactive or inconclusive; further: on the % scale 0 is the no-effect control and ±100 the full control effect; nearly all actives have a fitted effect of over 50% in size)
How it was run: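 Human lymphoblastoid LYMP2-026 cells, 2500/well, exposed to compound 24 h at 37 C in complete medium. Viability as intracellular ATP by CellTiter-Glo luminescence; AC50 from Hill fits of qHTS concentration-response.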

[6] = Cell Viability - LYMP1-002 - Assay at 24 hr (AID 993; active means well fitted curve in the direction sought with a large enough effect; an effect the other way counts as inactive or inconclusive; further: on the % scale 0 is the no-effect control and ±100 the full control effect)
How it was run: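 Human lymphoblastoid LYMP1-002 cells (2500/well) treated 24 h at 37 °C; viability as intracellular ATP by CellTiter-Glo luminescence. Tetraoctylammonium bromide as positive control; AC50 from Hill-equation fits of qHTS concentration-response.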

[7] = Cell Viability - LYMP1-002 - Assay at 40 hr (AID 994; active means well fitted curve in the direction sought with a large enough effect; an effect the other way counts as inactive or inconclusive;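 further: 0% = DMSO only and full inhibition = 92 µM tetraoctylammonium bromide; nearly all actives have a fitted effect of over 60% in size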)
How it was run: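 LYMP1-002 human lymphoblastoid cells (2500/well, complete medium) were treated with compounds for 40 hr at 37 C. Intracellular ATP was measured by CellTiter-Glo luminescence, and AC50 values came from Hill-equation fits of concentration-response data; tetraoctylammonium bromide was the positive control.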

[8] = qHTS Assay for Lipid Storage Modulators (AID 1519); conditions: Drosophila S3 cells, BODIPY lipid droplet/cell ratio, laser cytometry, cells loaded with oleic acid; on activity change, negative = inhibition: on the % scale 0 is the no-effect control and ±100 the full control effect
How it was run: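 Cells seeded at 5,000 per well were treated with compounds over a concentration series and loaded with oleic acid (400 uM, as added). Lipid droplet fluorescence (488 nm excitation, 500-530 nm channel) was read by laser-scanning cytometry and normalized to 20 uM Triacsin C.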

[9] = qHTS Assay for Identification of Small Molecule Inducers of Hypoxia Response (AID 2120; active means well fitted curve in the direction sought with a large enough effect in the signal ratio, with a control signal flat, not every such curve was filed as active; the % refers to the signal ratio; further: 0% is about no effect)
How it was run: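 HRE-bla ME-180 cells in Opti-MEM with 0.5% dialyzed FBS, pre-plated 4-5 h, then compound titration for 17 h at 37 degrees Celsius. CCF4 loaded 2.5 h at room temperature; 460/530 nm ratio gave %Activity and AC50 for induction.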

[10] = biological target: Ubiquitin carboxyl-terminal hydrolase 1 (Homo sapiens) (UniProt O94782); assay: Inhibitors of USP1/UAF1: Pilot qHTS (AID 504865; active means well fitted curve in the direction sought with a large enough effect; an effect the other way counts as inactive or inconclusive; further: potency means the concentration at half of the fitted maximal effect; nearly all actives have a fitted effect of over 35% in size)
Chain of Ubiquitin carboxyl-terminal hydrolase 1 (Homo sapiens) (O94782 whole entry, looked up): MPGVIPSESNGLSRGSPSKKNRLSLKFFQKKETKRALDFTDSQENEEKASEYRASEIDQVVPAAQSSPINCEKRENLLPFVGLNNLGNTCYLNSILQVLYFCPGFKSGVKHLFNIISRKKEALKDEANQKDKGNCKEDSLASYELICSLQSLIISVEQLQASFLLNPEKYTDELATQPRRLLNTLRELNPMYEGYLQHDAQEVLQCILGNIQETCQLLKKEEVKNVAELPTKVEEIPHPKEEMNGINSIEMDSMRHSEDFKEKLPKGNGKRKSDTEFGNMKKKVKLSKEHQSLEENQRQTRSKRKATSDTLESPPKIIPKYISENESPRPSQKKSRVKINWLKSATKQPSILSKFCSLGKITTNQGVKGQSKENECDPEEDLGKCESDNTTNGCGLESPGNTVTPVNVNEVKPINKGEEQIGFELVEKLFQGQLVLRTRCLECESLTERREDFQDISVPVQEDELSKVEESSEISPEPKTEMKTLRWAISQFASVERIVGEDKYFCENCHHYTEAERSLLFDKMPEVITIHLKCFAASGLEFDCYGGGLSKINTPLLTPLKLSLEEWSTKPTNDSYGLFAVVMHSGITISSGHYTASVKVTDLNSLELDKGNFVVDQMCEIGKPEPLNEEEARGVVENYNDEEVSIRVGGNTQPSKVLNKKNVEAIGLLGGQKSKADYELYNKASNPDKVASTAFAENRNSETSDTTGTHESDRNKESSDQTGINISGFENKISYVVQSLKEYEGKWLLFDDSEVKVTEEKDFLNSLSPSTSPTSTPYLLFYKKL
How it was run: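 Deubiquitinase activity followed as kinetic rhodamine fluorescence release from 150 nM Ub-Rho. 1 nM USP1/UAF1 with compound, after 15 min room-temperature preincubation, in HEPES pH 7.8 buffer containing TCEP, EDTA, BSA and Tween-20.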

[11] = biological target: Estrogen receptor (Homo sapiens) (UniProt P03372); assay: qHTS assay for small molecule agonists of estrogen receptor alpha signaling (AID 588514);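 further: 0% = vehicle only and 100% = reference agonist; nearly all actives have a fitted effect of over 70% in size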
Chain of Estrogen receptor (Homo sapiens) (P03372 whole entry, looked up): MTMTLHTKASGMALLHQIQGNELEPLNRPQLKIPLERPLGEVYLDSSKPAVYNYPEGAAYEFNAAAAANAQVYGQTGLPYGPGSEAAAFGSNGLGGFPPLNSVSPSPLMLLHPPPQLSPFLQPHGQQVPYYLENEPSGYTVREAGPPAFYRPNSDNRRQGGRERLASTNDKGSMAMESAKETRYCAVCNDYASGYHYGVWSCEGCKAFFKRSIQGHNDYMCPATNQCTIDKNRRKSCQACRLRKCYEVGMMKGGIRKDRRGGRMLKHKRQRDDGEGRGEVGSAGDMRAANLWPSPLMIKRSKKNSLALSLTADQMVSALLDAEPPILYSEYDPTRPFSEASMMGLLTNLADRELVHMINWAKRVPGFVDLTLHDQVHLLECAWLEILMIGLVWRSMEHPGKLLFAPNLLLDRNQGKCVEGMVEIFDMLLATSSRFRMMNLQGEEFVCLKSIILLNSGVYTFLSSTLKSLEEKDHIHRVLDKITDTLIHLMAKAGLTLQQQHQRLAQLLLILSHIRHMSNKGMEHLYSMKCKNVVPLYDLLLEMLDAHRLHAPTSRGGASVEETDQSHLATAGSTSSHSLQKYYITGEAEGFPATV
How it was run: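 ER-alpha-UAS-bla GripTite HEK293 cells, 5000/well in 2% charcoal/dextran-stripped FBS medium, treated with compound titrations 18 h at 37 C. CCF4 beta-lactamase read by fluorescence after 2 h RT; normalised to 20 nM 17-beta-estradiol (100%) and DMSO (0%), Hill fit for EC50 and efficacy.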

[12] = biological target: Bile acid receptor (Homo sapiens) (UniProt Q96RI1); assay: qHTS assay for small molecule antagonists of farnesoid X receptor signaling (AID 588526); further: potency means the concentration at half of the fitted maximal effect
Chain of Bile acid receptor (Homo sapiens) (Q96RI1 whole entry, looked up): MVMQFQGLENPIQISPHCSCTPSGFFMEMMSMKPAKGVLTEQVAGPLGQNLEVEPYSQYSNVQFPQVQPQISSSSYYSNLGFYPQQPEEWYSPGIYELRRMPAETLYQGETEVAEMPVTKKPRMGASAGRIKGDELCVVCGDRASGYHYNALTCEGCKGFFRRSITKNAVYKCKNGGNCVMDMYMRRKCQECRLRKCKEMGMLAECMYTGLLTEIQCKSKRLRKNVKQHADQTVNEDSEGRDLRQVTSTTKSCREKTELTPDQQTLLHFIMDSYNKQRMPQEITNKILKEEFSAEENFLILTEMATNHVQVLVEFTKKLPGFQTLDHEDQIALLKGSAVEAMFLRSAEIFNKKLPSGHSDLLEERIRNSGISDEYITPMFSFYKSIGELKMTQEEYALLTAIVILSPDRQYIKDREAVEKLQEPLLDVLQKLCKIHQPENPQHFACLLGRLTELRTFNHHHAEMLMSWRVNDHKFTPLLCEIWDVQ
How it was run: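 Concentration-response titrations were fitted to the Hill equation for half-maximal inhibition and maximal response, with data normalised to 50 uM chenodeoxycholic acid and DMSO control wells. Cells: FXR-UAS-bla HEK293T, dialyzed FBS.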

[13] = biological target: Bile acid receptor (Homo sapiens) (UniProt Q96RI1); assay: qHTS assay for small molecule agonists of farnesoid X receptor signaling (AID 588527); conditions: HEK293T FXR-UAS-bla, beta-lactamase ratio, 16 h; activation: stronger effect = higher value;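 further: 0% = vehicle basal and 100% = reference agonist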
How it was run: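 Read-out: beta-lactamase reporter fluorescence with CCF4 substrate in GeneBLAzer FXR-UAS-bla HEK293T cells, after 16 h compound exposure at 37 C. Response scaled between DMSO basal (0%) and chenodeoxycholic acid at 100 uM (100%).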

[14] = biological target: Glucocorticoid receptor (Homo sapiens) (UniProt P04150); assay: qHTS assay for small molecule agonists of glucocorticoid receptor signaling (AID 588532; active means well fitted curve in the direction sought with a large enough effect in the signal ratio, with a control signal flat; the % refers to the signal ratio;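 further: 100% = dexamethasone at 0.1 µM and 0% = DMSO only wells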); conditions: HeLa MMTV-bla, beta-lactamase ratio, agonist, 18 h; stronger effect = higher value; percent of dexamethasone control, DMSO zero
Chain of Glucocorticoid receptor (Homo sapiens) (P04150 whole entry, looked up): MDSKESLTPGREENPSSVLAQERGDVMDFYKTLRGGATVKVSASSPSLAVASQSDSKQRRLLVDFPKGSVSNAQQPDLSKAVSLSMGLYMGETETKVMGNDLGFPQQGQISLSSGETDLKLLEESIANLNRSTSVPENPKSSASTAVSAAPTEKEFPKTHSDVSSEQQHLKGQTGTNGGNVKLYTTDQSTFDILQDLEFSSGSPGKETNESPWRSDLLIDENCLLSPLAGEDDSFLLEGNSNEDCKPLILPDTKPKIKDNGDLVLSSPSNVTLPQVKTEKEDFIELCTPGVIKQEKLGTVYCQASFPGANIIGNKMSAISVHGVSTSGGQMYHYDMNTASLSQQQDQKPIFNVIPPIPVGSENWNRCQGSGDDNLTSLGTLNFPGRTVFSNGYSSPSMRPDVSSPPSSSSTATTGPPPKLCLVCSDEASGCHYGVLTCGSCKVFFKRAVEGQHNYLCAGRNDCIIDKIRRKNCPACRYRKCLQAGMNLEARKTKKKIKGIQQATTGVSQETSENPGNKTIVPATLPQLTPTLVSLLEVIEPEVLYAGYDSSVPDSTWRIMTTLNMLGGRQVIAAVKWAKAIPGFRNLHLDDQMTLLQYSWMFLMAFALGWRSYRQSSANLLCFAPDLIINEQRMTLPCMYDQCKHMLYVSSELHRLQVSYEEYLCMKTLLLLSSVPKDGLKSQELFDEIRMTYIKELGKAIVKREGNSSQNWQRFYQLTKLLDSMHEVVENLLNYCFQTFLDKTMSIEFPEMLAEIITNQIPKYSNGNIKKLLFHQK
How it was run: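 MMTV-bla HeLa, beta-lactamase reporter; medium with 1% charcoal/dextran-stripped FBS; cpds up to 92 uM, 18 h, 37 C; CCF4 readout 460/530 nm; Hill fit → EC50, efficacy vs 0.1 uM dexamethasone = 100%.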

[15] = biological target: Vitamin D3 receptor (Homo sapiens) (UniProt P11473); assay: qHTS assay for small molecule antagonists of vitamin D receptor signaling (AID 588541);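 further: receptor activated by calcitriol during compound treatment; on the % scale 0 is the no-effect control and ±100 the full control effect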
Chain of Vitamin D3 receptor (Homo sapiens) (P11473 whole entry, looked up): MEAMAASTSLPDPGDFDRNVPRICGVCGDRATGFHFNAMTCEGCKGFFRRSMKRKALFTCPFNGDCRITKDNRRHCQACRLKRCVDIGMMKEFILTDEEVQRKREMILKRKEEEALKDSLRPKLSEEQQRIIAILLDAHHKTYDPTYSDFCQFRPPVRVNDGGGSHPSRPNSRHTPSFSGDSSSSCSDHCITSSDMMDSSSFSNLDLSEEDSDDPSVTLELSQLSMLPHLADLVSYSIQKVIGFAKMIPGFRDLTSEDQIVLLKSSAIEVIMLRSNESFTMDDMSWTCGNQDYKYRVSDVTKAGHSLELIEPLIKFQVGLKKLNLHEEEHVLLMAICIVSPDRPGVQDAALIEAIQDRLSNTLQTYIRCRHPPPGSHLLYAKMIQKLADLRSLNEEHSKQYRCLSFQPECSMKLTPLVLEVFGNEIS
How it was run: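 VDR-UAS-bla HEK293T cells (2000/well, 2% charcoal-stripped FBS) were treated with titrated compounds plus 1-alpha,25-dihydroxyvitamin D3 (50 nM or 3 nM final) for 16 h at 37 C. CCF4 beta-lactamase fluorescence was read; Hill fits gave IC50.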

[16] = biological target: Vitamin D3 receptor (Homo sapiens) (UniProt P11473); assay: qHTS assay for small molecule agonists of vitamin D receptor signaling (AID 588543);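 further: 0% = DMSO basal and 100% = reference agonist control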
How it was run: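 Agonist-mode beta-lactamase reporter: HEK293T VDR-UAS-bla cells in charcoal-stripped 2% FBS, compound series 16 h 37 C, CCF4 2 h RT. EC50 from Hill fit, scaled against DMSO and 50 nM calcitriol control.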

[17] = qHTS assay for small molecule agonists of retinoid X receptor alpha signaling (AID 588544); conditions: HEK293T RXRa-UAS-bla, beta-lactamase reporter, 18 h; 530 nm emission;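 on activation: 0% = DMSO basal wells and 100% = reference agonist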
[18] = biological target: Retinoic acid receptor RXR-alpha (Homo sapiens) (UniProt P19793); assay: as above
Chain of Retinoic acid receptor RXR-alpha (Homo sapiens) (P19793 whole entry, looked up): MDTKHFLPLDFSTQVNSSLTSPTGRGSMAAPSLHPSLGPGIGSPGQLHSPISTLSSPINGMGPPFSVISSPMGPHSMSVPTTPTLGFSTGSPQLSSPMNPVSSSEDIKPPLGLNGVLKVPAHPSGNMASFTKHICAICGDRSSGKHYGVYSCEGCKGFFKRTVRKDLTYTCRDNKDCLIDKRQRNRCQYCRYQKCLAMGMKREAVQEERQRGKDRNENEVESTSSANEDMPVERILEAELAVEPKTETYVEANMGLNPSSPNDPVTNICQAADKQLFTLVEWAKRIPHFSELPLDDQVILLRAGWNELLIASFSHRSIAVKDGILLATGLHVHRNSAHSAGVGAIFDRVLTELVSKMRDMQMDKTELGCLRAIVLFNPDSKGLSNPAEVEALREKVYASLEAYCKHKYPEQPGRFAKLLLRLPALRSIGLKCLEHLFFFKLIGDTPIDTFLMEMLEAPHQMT

[19] = biological target: Thyroid hormone receptor beta (Homo sapiens) (UniProt P10828); assay: qHTS assay for small molecule agonists of thyroid hormone receptor beta signaling (AID 588545);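 further: 0% = DMSO only and 100% = 10 nM T3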
Chain of Thyroid hormone receptor beta (Homo sapiens) (P10828 whole entry, looked up): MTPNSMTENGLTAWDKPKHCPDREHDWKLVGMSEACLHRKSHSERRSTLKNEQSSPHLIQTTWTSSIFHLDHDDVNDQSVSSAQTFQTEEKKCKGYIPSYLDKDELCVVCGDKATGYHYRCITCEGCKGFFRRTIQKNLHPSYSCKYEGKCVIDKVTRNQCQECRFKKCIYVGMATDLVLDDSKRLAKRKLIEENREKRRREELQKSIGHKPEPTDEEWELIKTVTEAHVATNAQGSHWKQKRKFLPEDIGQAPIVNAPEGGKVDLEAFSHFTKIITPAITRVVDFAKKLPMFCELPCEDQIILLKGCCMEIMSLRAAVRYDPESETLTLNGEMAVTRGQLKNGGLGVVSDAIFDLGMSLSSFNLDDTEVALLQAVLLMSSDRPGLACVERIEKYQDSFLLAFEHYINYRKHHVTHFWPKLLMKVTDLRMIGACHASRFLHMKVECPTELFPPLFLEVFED
How it was run: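 Compounds were tested as agonists in TR-UAS-bla-GripTite HEK 293 cells. After 18 hrs at 37 C, CCF4 substrate was added and fluorescence read after 2 hrs at room temperature.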

[20] = qHTS assay for small molecule antagonists of retinoid X receptor alpha signaling (AID 588546); conditions: HEK293T RXRa-UAS-bla, beta-lactamase ratio, antagonist mode; measured here: W530 green channel, cytotoxicity proxy;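 further: cells stimulated with 9-cis-retinoic acid as agonist; on the % scale 0 is the no-effect control and ±100 the full control effect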
How it was run: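 Beta-lactamase reporter inhibition, read as CCF4 fluorescence ratio (ex 405, em 460/530 nm) after 2 h at RT. HEK293T UAS-bla cells, 2500/well, were stimulated with 9-cis-RA at 500 or 100 nM final alongside test compound for 18 h at 37 C.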

Oc1c(Cl)c(Cl)c(Cl)c(Cl)c1Cl
inactive: outcome [1] | outcome [2] | outcome [3] | outcome [4] | outcome [5] | outcome [6] | Potency [7] | activity change, negative = inhibition ([8]; at 57.5 µM (top of the series)) -4.15% | outcome [9] | Potency [11] | activation [13] 0.631% and 4.93% | activation [14] -3.18% | outcome [15] | Potency [16] | outcome [18] | Potency [19]
19.6%: max response [17]
-7.5%: max response ([8]; measured here: lipid channel max response)
-15.3% and -8.92%: max response [20]
active: Potency [10] 79.4 µM | Potency [12] 25.1 µM
-3.69%: max response ([8]; measured here: cell count channel max response)

— PubChem BioAssay (NCATS)
